The values that follow come from the supplement of paper PMC6763611.

The assay has as its system Plasmodium falciparum NF54. The experiment in a line: growth inhibition relative to untreated control; higher = more inhibition. To be noted: 72 h. A digest of the protocol: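 In dark 96-well half-area plates, each well held 100 μL of P. falciparum NF54 ring-stage culture at 1% parasitemia and 1% hematocrit. The cultures received a single test-compound dose of 5 μM or 1 μM and were kept at 37 °C for 72 h, in minimal RPMI either plain or enriched with folate (2.2 μM), pABA (7.3 μM), pHBA (7.3 μM), tyrosine (111 μM), phenylalanine (90 μM) and tryptophan. SYBR Green staining gave growth inhibition, expressed against untreated wells, with uninfected erythrocytes serving as the background.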

The mark [1] stands for this setting: 1 µM, MM + chorismate end-products (CM screening medium).
Where [2] appears, read: 5 µM, MM + chorismate end-products (CM screening medium).

As for `COc1cc(Br)cc2cc(C(=O)Nc3cccc(C(F)(F)F)c3)c(=O)oc12`, the growth inhibition by setting is: under setting [1], 11.9%; (1 µM, minimal medium (MM)) 6.95%; under setting [2], 21.7%; (5 µM, minimal medium (MM)) below 0%.

Regarding `Cc1ccccc1CN1CCC(O)(c2ccc(Cl)c(C(F)(F)F)c2)CC1`, the growth inhibition is 51.6% under setting [1]; 30% (1 µM, minimal medium (MM)); 82.6% under setting [2]; 76.2% (5 µM, minimal medium (MM)).

For `CNC(=O)c1cc(S(=O)(=O)N2CCN(c3ccccn3)CC2)cs1`, the growth inhibition reads like this: under setting [1], 98.3%; (1 µM, minimal medium (MM)) 96.6%; under setting [2], 90.2%; (5 µM, minimal medium (MM)) 90.9%.

Consider `CC(C)(C)[C@H]1CC[C@H](CC2=C(O)C(=O)c3ccccc3C2=O)CC1`, for which the growth inhibition reads like this: under setting [1], 97.5%; (1 µM, minimal medium (MM)) 95.2%; under setting [2], 94.8%; (5 µM, minimal medium (MM)) 93.4%.

Regarding `Cc1nc(-c2ccccn2)nc(N(C)CCc2ccccc2)c1Cl`, the growth inhibition is, setting by setting: under setting [1], 31.5%; (1 µM, minimal medium (MM)) 23.4%; under setting [2], 82.9%; (5 µM, minimal medium (MM)) 83.8%.

For the molecule `CN(C)c1cc(NC(=O)Nc2ccccc2)c2ccccc2n1`, the growth inhibition by setting is: under setting [1], 96%; (1 µM, minimal medium (MM)) 95.6%; under setting [2], 88.6%; (5 µM, minimal medium (MM)) 87.9%.

Regarding `COc1ccc(CCN2CCC(NCc3cccc(N(C)C)c3)CC2)cc1`, the growth inhibition is 88.1% under setting [1]; above 100% (1 µM, minimal medium (MM)); above 100% under setting [2]; 94.6% (5 µM, minimal medium (MM)).

`O=C(Nc1ccnc(-c2cccnc2)n1)c1cc(C(F)(F)F)cc(C(F)(F)F)c1`: the growth inhibition is, setting by setting: under setting [1], 13.6%; (1 µM, minimal medium (MM)) 20.9%; under setting [2], 93.8%; (5 µM, minimal medium (MM)) 86.6%.

In the case of `Cc1ccc(NC(=O)CC2COc3ccccc3O2)cc1Cl` (stereo unspecified), the growth inhibition was 23.4% under setting [1]; 10.6% (1 µM, minimal medium (MM)); below 0% under setting [2]; below 0% (5 µM, minimal medium (MM)).

For `Cc1nn(C(=O)Nc2cccc(C(F)(F)F)c2)c(C)c1Sc1ncccn1`, the growth inhibition by setting is: under setting [1], 0.416%; (1 µM, minimal medium (MM)) below 0%; under setting [2], 80.1%; (5 µM, minimal medium (MM)) 39.2%.

Take `COc1ccccc1CNC(=O)c1cc(C2CC2)nc2c1cnn2C(C)C`: the growth inhibition under setting [1] came out at 82.9%; the growth inhibition (1 µM, minimal medium (MM)) is 79.8%; the growth inhibition under setting [2] was 87.1%; the growth inhibition (5 µM, minimal medium (MM)) was found to be 91.4%.

On to `CN1CCN(CCCOc2ncc(Nc3ncc(-c4ccc(C(F)(F)F)c(F)c4)nc3C(N)=O)cn2)CC1`, for which the growth inhibition is above 100% under setting [1]; above 100% (1 µM, minimal medium (MM)); above 100% under setting [2]; 93.3% (5 µM, minimal medium (MM)).

Take `CCc1nc2ccccc2n1CC(O)COc1cc(C)ccc1Cl` (stereo unspecified): the growth inhibition is 31.1% under setting [1]; 36.8% (1 µM, minimal medium (MM)); 98.5% under setting [2]; 61% (5 µM, minimal medium (MM)).

For `FC(F)(F)c1cc(NCCc2ccccc2)nc(-c2ccccn2)n1`, the growth inhibition was 37.2% under setting [1]; 0.647% (1 µM, minimal medium (MM)); 0.0785% under setting [2]; below 0% (5 µM, minimal medium (MM)).

For the molecule `CC[C@@H]([C@H](C)O)n1ncn(-c2ccc(N3CCN(c4ccc(OC[C@@H]5CO[C@@](Cn6cncn6)(c6ccc(F)cc6F)C5)cc4)CC3)cc2)c1=O`, the growth inhibition was 45.5% under setting [1]; 50.3% (1 µM, minimal medium (MM)); 88.9% under setting [2]; 83.4% (5 µM, minimal medium (MM)).

Take `C[C@]1(COc2ccc(N3CCC(Oc4ccc(OC(F)(F)F)cc4)CC3)cc2)Cn2cc([N+](=O)[O-])nc2O1`: the growth inhibition under setting [1] is 2.53%; the growth inhibition (1 µM, minimal medium (MM)) came out at 3.49%; the growth inhibition under setting [2] turned out to be 21.9%; the growth inhibition (5 µM, minimal medium (MM)) worked out at 9.3%.

With `CN1CCN(S(=O)(=O)c2ccc(-c3ccc4c(Nc5ncc(Cl)cn5)ccnc4c3)cc2)CC1`, the growth inhibition under setting [1] is 96.5%; the growth inhibition (1 µM, minimal medium (MM)) stood at 96.3%; the growth inhibition under setting [2] amounted to 99%; the growth inhibition (5 µM, minimal medium (MM)) was found to be 88.6%.

Consider `CNCCC(Oc1ccc(C(F)(F)F)cc1)c1ccccc1` (stereo unspecified), for which the growth inhibition under setting [1] stood at 10.2%; the growth inhibition (1 µM, minimal medium (MM)) is below 0%; the growth inhibition under setting [2] was below 0%; the growth inhibition (5 µM, minimal medium (MM)) stood at 2.19%.

On to `CN(C(=O)c1cc2c(-c3cncnc3)cccc2[nH]1)c1ccccc1`, for which the growth inhibition under setting [1] was found to be 48.7%; the growth inhibition (1 µM, minimal medium (MM)) was determined as 56.4%; the growth inhibition under setting [2] was determined as 96%; the growth inhibition (5 µM, minimal medium (MM)) came to 94.3%.

`O[C@@H](c1cc(C(F)(F)F)nc2c(C(F)(F)F)cccc12)[C@H]1CCCCN1`: the growth inhibition under setting [1] was determined as 94.5%; the growth inhibition (1 µM, minimal medium (MM)) turned out to be 94.9%; the growth inhibition under setting [2] came to 91.5%; the growth inhibition (5 µM, minimal medium (MM)) came out at 85.5%.

`O=C(NCCN1CCCC1)c1cc(NCCN2CCOCC2)nc2ccc(Cl)cc12`: the growth inhibition came to 97.7% under setting [1]; 97.2% (1 µM, minimal medium (MM)); 92.2% under setting [2]; 96.8% (5 µM, minimal medium (MM)).

`COc1ccccc1OCCCCn1c(C2CC2)nc2ccccc21`: the growth inhibition by setting is: under setting [1], 37%; (1 µM, minimal medium (MM)) 21.3%; under setting [2], 74.9%; (5 µM, minimal medium (MM)) 50.7%.

For `Nc1ncnc2c1c(Cc1cccc3ccccc13)nn2CC1CCNCC1`, the growth inhibition runs as follows: under setting [1], 18.3%; (1 µM, minimal medium (MM)) 59.9%; under setting [2], 19.1%; (5 µM, minimal medium (MM)) below 0%.

For the molecule `COc1ccc2nccc(NC(=O)C3CCN(CCc4ccc(Cl)cc4)CC3)c2n1`, the growth inhibition reads like this: under setting [1], 33.1%; (1 µM, minimal medium (MM)) 30.5%; under setting [2], 42.1%; (5 µM, minimal medium (MM)) 42.2%.
